Experimental data from the supplement of paper PMC10849652.
About 8,800 targets were measured; listed, in parts, are those with a hit and a random draw of the rest. About 0.5% of all pairs of compound and target were hits.

Key:
Test in all cases: log2 fold change, soluble protein after heating vs DMSO (PISA); higher = thermal stabilisation; K562 lysate, 10 uM; active = over 0.2 and 3.5 SD of the protein, either way, in both replicates (recomputed)
erlotinib = compound: C#Cc1cccc(Nc2ncnc3cc(OCCOC)c(OCCOC)cc23)c1 [erlotinib]
In short: (§1)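 Pellets of K562 cells were dounce-homogenised in PBS pH 7.4 with 1 mM MgCl2, and the crude extract was held at 1 mg/mL protein for a 30 min treatment with 10 μM compound. Aliquots were heated for 3 min over 48°C-58°C and pooled before NP-40 was added to 0.5% at 4°C. The supernatant from 21,000xg for 90 min was quantified by TMTpro 16plex LC-MS/MS with channel sums equalised. Values are reported from duplicates as log-two fold change in thermal stability relative to solvent controls.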

[1] = compound: C/C(=N\NC(=O)C1=CC(=CC=C1)S(=O)(=O)N2CCOCC2)/C3=C(C=CC(=C3)Cl)O
In short: as §1

[2] = compound: C1=CC(=CC=C1C2=NC3=C(N2)C=C(C=C3)C(=O)N)OC4=CC=C(C=C4)Cl
In short: as §1

[3] = compound: C1=CC2=C(C=CC(=C2)/C=C\3/C(=O)NC(=NCC4=CC=CS4)S3)N=C1
In short: as §1

[4] = compound: C1=CC2=NC=CN=C2C=C1/C=C/3\C(=O)NC(=O)S3
In short: as §1

[5] = compound: C1=CC=C(C=C1)C2=NC(=C(N2)C3=CC=NC=C3)C4=CC(=C(C=C4)Cl)O
In short: as §1

[6] = compound: C1=CC=C2C(=C1)C3=NNC4=CC=CC(=C43)C2=O
In short: as §1

[7] = compound: C1CCN(C1)C(=O)NC2=CC=CC(=C2)NC3=NC=C(C(=N3)NCCC4=CN=CN4)Br
In short: as §1

[8] = compound: C1CN(CCC1(CC2=CC=C(C=C2)Cl)N)C3=NC=NC4=C3C=CN4
In short: as §1

IRAK-1-4 Inhibitor I = compound: C1COCCN1CCN2C3=CC=CC=C3N=C2NC(=O)C4=CC(=CC=C4)[N+](=O)[O-] [IRAK-1-4 Inhibitor I]
In short: as §1

ibrutinib = compound: C=CC(=O)N1CCC[C@@H](n2nc(-c3ccc(Oc4ccccc4)cc3)c3c(N)ncnc32)C1 [ibrutinib]
In short: as §1

[9] = compound: CC(=O)c1cnc2ccc(-c3cc(Cl)c(O)c(Cl)c3)nc2c1N[C@H]1CC[C@H](CN(C)C)CC1
In short: as §1

ralimetinib = compound: CC(C)(C)Cn1c(N)nc2ccc(-c3[nH]c(C(C)(C)C)nc3-c3ccc(F)cc3)nc21 [ralimetinib]
In short: as §1

[10] = compound: CC(C)(O)CC(=O)NCCn1ccc2ncnc(Nc3ccc(Oc4cccc(C(F)(F)F)c4)c(Cl)c3)c21
In short: as §1

[11] = compound: CC(C)C1=C2N=C(C=C(N2N=C1)NCC3=CC=CC=C3)NCCCCCCN
In short: as §1

[12] = compound: CC1=C(C(CC(=O)N1)C2=CC=C(C=C2)C(F)(F)F)C(=O)NC3=C(C=C4C(=C3)C=NN4)F
In short: as §1

[13] = compound: CC1=C(C2=C(C=C1)C(=O)C3=CC=CC=C3N2CCCN)C
In short: as §1

[14] = compound: CC1=C(C=C(C=C1)NC(=O)C2=CC(=CC=C2)C(C)(C)C#N)NC3=CC4=C(C=C3)N=CN(C4=O)C
In short: as §1

[15] = compound: CC1=C(C=C(C=C1)NC(=O)C2=CC(=CC=C2)N(C)C)NC(=O)C3=CC=C(C=C3)O
In short: as §1

[16] = compound: CC1=CC=C(C=C1)SC2=C3C=C(SC3=CN=C2)C(=O)N
In short: as §1

Measured: log2 fold change

USP10 isoform 2 (UniProt Q14694)
inactive: erlotinib 0.022 | [1] -0.032 | [2] 0.01 | [3] 0.007 | [4] -0.017 | [5] 0.023 | [6] -0.028 | [7] -0.033 | [8] -0.034 | IRAK-1-4 Inhibitor I -0.005 | ibrutinib -0.038 | [9] 0.001 | ralimetinib -0.019 | [10] -0.014 | [11] -0.006 | [12] -0.025 | [13] 0.018 | [14] 0.003 | [15] 0.018 | [16] 0.008

ZMYM4 (UniProt Q5VZL5)
Chain of UniProt Q5VZL5 (Q5VZL5 whole entry, looked up): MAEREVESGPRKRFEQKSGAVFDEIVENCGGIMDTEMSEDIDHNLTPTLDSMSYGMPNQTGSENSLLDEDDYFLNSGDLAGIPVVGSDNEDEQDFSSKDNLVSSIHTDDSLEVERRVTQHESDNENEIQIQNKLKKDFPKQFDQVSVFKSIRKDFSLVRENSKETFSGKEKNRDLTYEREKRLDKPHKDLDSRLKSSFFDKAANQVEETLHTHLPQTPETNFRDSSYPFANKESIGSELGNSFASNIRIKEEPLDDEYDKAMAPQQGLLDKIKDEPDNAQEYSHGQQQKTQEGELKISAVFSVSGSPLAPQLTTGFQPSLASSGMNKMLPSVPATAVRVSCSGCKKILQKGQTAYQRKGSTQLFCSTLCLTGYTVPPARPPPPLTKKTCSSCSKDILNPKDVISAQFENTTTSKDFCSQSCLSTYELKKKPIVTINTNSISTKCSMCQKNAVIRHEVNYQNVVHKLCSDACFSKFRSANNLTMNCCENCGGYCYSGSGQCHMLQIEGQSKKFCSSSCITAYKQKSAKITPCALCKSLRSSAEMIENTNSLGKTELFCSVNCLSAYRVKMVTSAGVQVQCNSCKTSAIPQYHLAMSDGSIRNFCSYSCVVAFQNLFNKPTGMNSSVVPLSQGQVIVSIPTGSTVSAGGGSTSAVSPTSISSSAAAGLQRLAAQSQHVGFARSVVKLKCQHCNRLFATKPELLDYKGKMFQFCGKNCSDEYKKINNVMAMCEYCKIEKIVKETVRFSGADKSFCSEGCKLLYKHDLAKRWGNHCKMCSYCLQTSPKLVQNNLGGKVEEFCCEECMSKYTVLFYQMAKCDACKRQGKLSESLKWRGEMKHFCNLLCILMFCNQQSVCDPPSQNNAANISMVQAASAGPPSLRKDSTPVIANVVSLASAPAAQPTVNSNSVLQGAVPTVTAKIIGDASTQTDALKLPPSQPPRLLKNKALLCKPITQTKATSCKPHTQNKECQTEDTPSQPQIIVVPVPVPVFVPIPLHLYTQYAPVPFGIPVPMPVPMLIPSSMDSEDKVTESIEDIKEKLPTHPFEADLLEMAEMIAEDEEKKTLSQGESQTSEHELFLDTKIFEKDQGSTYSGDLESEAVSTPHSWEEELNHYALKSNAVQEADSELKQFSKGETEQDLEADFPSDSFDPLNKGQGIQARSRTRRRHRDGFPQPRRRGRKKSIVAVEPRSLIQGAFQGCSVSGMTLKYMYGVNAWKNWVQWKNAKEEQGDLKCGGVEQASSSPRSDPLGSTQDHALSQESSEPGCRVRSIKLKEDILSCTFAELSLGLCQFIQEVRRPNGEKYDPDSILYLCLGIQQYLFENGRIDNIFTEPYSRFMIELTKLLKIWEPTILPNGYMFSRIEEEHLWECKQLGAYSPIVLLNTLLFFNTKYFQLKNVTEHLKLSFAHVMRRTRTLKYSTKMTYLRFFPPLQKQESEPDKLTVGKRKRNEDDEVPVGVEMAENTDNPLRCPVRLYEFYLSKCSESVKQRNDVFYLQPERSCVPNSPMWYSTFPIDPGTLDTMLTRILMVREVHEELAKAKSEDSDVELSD
inactive: erlotinib -0.023 | [1] -0.068 | [2] 0.027 | [3] 0.073 | [4] -0.099 | [5] 0.042 | [6] -0.088 | [7] -0.09 | [8] 0.015 | IRAK-1-4 Inhibitor I 0.005 | ibrutinib -0.079 | [9] -0.004 | ralimetinib 0.055 | [10] -0.025 | [11] 0.051 | [12] 0.026 | [13] -0.089 | [14] -0.011 | [15] -0.012 | [16] -0.001

USP9X (UniProt Q93008)
inactive: erlotinib 0.034 | [1] 0.013 | [2] -0.008 | [3] 0.015 | [4] 0.014 | [5] 0.003 | [6] -0.019 | [7] -0.005 | [8] -0.013 | IRAK-1-4 Inhibitor I 0.022 | ibrutinib -0.003 | [9] 0.001 | ralimetinib 0.025 | [10] -0.024 | [11] -0.032 | [12] -0.008 | [13] 0.009 | [14] -0.021 | [15] 0.043 | [16] 0.011

WDR3 (UniProt Q9UNX4)
inactive: erlotinib -0.036 | [1] -0.013 | [2] -0.044 | [3] -0.012 | [4] 0.027 | [5] -0.015 | [6] 0.026 | [7] 0.007 | [8] -0.04 | IRAK-1-4 Inhibitor I -0.02 | ibrutinib 0 | [9] 0.014 | ralimetinib 0.021 | [10] 0.025 | [11] -0.033 | [12] 0.015 | [13] -0.032 | [14] -0.021 | [15] -0.001 | [16] 0.03

WRN (UniProt Q14191)
inactive: erlotinib -0.003 | [1] -0.048 | [2] 0.005 | [3] 0.006 | [4] 0.057 | [5] 0.011 | [6] -0.077 | [7] 0.02 | [8] -0.012 | IRAK-1-4 Inhibitor I -0.013 | ibrutinib 0.02 | [9] -0.008 | ralimetinib 0.021 | [10] -0.055 | [11] -0.016 | [12] 0.023 | [13] 0.019 | [14] -0.016 | [15] 0.016 | [16] -0.048

UQCRC2 (UniProt P22695)
Chain of UniProt P22695 (P22695 whole entry, looked up): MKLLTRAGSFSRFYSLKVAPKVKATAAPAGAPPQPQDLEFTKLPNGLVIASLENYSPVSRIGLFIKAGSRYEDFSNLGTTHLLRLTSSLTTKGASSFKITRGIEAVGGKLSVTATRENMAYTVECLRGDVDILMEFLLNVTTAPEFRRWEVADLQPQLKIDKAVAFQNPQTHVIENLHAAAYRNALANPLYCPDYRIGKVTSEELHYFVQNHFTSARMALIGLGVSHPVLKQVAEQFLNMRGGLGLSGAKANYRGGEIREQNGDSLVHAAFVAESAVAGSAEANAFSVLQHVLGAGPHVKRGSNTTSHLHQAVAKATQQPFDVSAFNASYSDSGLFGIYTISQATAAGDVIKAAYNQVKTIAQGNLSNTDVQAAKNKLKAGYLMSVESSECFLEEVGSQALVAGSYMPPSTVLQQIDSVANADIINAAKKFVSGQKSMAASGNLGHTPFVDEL
inactive: erlotinib 0 | [1] -0.029 | [2] 0.006 | [3] -0.005 | [4] -0.019 | [5] 0.01 | [6] 0.013 | [7] -0.001 | [8] 0.019 | IRAK-1-4 Inhibitor I 0.014 | ibrutinib -0.022 | [9] 0.001 | ralimetinib 0.005 | [10] -0.04 | [11] -0.005 | [12] -0.001 | [13] 0.012 | [14] 0.029 | [15] 0.003 | [16] -0.013

XPO1 (UniProt O14980)
Chain of UniProt O14980 (O14980 whole entry, looked up): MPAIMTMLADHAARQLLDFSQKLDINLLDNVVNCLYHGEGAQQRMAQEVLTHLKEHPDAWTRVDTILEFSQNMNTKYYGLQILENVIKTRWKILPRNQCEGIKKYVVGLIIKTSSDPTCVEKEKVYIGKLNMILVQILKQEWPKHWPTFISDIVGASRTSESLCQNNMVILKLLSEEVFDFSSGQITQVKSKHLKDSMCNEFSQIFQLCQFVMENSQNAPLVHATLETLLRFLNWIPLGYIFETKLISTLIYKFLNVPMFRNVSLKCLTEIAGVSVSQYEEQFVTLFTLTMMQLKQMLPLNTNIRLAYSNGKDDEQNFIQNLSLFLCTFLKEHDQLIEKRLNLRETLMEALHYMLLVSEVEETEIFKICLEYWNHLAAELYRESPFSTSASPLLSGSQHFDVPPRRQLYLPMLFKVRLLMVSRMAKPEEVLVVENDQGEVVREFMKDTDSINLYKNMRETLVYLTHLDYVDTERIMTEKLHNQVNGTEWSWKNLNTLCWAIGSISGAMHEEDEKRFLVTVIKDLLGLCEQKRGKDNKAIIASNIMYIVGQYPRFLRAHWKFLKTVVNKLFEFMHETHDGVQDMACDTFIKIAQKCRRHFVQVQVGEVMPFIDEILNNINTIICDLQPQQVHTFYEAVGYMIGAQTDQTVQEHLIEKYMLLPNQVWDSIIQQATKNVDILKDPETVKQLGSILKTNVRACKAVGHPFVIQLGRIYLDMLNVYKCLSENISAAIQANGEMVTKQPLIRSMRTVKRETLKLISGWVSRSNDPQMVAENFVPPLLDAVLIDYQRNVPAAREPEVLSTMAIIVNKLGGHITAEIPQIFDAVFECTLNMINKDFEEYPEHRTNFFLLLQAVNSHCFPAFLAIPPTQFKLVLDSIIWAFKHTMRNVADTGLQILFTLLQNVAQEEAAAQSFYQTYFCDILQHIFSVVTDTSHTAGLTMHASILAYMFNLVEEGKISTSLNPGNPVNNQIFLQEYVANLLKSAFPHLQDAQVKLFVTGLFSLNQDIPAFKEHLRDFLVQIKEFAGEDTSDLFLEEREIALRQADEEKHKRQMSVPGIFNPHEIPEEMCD
inactive: erlotinib 0.021 | [1] 0.025 | [2] -0.015 | [3] 0.017 | [4] 0.026 | [5] -0.031 | [6] -0.045 | [7] -0.005 | [8] 0.033 | IRAK-1-4 Inhibitor I 0.016 | ibrutinib -0.01 | [9] 0.008 | ralimetinib 0.029 | [10] -0.037 | [11] -0.01 | [12] -0.007 | [13] 0.035 | [14] -0.004 | [15] 0.02 | [16] 0.019

VCPIP1 (UniProt Q96JH7)
Chain of UniProt Q96JH7 (Q96JH7 whole entry, looked up): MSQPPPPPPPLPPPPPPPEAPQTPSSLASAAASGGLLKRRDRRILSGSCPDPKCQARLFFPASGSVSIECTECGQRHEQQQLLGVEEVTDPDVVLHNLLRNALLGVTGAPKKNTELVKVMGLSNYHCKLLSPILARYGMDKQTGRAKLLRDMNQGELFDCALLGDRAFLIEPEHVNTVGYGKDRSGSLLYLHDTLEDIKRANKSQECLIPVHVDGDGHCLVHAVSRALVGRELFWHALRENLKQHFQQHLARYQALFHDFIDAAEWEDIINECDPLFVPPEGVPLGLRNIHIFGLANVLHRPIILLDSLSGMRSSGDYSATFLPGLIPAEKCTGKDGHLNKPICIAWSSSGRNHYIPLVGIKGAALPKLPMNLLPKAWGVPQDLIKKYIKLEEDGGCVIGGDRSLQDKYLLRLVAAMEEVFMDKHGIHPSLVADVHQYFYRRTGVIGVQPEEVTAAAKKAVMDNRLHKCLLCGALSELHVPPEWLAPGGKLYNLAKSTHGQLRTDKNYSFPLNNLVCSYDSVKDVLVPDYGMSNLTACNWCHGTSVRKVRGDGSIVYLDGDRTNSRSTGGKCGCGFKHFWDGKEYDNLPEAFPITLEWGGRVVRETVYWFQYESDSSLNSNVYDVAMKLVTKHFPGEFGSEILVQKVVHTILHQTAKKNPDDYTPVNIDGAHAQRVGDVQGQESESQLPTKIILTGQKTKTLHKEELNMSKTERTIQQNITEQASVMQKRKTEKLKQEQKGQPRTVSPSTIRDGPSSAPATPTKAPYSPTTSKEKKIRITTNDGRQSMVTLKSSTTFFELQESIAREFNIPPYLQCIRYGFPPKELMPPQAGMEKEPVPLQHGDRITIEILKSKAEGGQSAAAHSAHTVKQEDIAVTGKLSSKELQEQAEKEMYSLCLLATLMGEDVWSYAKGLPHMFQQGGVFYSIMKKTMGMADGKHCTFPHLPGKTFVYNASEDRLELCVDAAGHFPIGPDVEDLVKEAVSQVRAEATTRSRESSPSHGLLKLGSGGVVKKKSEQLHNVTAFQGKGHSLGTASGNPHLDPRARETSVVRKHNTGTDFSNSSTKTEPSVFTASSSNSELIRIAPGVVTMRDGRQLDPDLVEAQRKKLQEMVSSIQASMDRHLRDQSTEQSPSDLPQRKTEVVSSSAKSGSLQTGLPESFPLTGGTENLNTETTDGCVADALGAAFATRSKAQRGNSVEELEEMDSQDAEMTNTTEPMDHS
inactive: erlotinib -0.054 | [1] -0.04 | [2] -0.002 | [3] 0.053 | [4] -0.037 | [5] 0.041 | [6] 0.006 | [7] 0 | [8] 0.038 | IRAK-1-4 Inhibitor I -0.035 | ibrutinib 0.002 | [9] 0.01 | ralimetinib 0.009 | [10] 0.011 | [11] -0.029 | [12] -0.021 | [13] -0.05 | [14] -0.007 | [15] 0.048 | [16] -0.017

VASP (UniProt P50552)
inactive: erlotinib 0.001 | [1] -0.028 | [2] 0.017 | [3] -0.006 | [4] -0.035 | [5] -0.003 | [6] -0.02 | [7] -0.006 | [8] 0.035 | IRAK-1-4 Inhibitor I 0.014 | ibrutinib -0.002 | [9] 0.002 | ralimetinib -0.003 | [10] -0.018 | [11] -0.009 | [12] -0.007 | [13] 0.038 | [14] 0.014 | [15] -0.014 | [16] 0.01

ZC3H11A (UniProt O75152)
inactive: erlotinib 0.021 | [1] -0.048 | [2] -0.027 | [3] 0.004 | [4] -0.048 | [5] 0.029 | [6] -0.02 | [7] -0.011 | [8] -0.003 | IRAK-1-4 Inhibitor I -0.012 | ibrutinib 0.025 | [9] -0.1 | ralimetinib 0.019 | [10] -0.034 | [11] 0.025 | [12] 0.084 | [13] -0.016 | [14] 0.041 | [15] 0.041 | [16] -0.096

ZNF318 (UniProt Q5VUA4)
inactive: erlotinib 0.026 | [1] -0.033 | [2] -0.054 | [3] -0.015 | [4] -0.078 | [5] 0.003 | [6] 0.004 | [7] 0.023 | [8] 0.004 | IRAK-1-4 Inhibitor I 0.012 | ibrutinib 0.022 | [9] -0.043 | ralimetinib 0.029 | [10] -0.06 | [11] 0.014 | [12] 0.023 | [13] 0.038 | [14] -0.036 | [15] 0.046 | [16] 0.083

ZBTB33 (UniProt Q86T24)
Chain of UniProt Q86T24 (Q86T24 whole entry, looked up): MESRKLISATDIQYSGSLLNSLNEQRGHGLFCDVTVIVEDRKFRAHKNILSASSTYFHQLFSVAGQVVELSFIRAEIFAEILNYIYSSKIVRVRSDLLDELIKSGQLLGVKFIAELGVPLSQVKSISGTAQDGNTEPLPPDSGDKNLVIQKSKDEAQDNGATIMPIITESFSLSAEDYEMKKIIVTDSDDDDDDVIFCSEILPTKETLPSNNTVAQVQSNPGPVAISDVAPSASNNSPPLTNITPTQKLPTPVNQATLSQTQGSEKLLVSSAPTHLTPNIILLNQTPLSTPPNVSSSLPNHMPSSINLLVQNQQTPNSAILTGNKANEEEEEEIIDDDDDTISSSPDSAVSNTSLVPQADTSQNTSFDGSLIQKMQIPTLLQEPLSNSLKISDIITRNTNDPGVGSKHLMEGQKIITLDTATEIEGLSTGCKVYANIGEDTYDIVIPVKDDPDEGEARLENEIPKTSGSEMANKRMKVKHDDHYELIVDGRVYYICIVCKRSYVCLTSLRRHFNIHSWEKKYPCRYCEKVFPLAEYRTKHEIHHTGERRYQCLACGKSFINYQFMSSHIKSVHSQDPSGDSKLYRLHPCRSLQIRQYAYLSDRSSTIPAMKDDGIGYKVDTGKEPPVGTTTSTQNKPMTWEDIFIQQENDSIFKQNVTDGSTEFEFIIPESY
inactive: erlotinib 0 | [1] 0.012 | [2] 0.101 | [3] 0.062 | [4] 0.144 | [5] -0.025 | [6] -0.101 | [7] -0.053 | [8] 0.068 | IRAK-1-4 Inhibitor I -0.042 | ibrutinib 0.258 | [9] 0.183 | ralimetinib -0.058 | [10] -0.158 | [11] 0.141 | [12] -0.027 | [13] 0.109 | [14] 0.129 | [15] 0.044 | [16] 0.109

ZC2HC1A (UniProt Q96GY0)
inactive: erlotinib 0 | [1] -0.134 | [2] 0.058 | [3] 0.18 | [4] 0.073 | [5] -0.043 | [6] -0.1 | [7] -0.054 | [8] 0.009 | IRAK-1-4 Inhibitor I -0.012 | ibrutinib -0.029 | [9] -0.006 | ralimetinib 0.037 | [10] -0.056 | [11] -0.038 | [12] -0.016 | [13] -0.076 | [14] 0.045 | [15] -0.003 | [16] 0.006

ZMYM1 (UniProt Q5SVZ6)
inactive: erlotinib -0.041 | [1] -0.027 | [2] -0.002 | [3] 0.021 | [4] 0.007 | [5] -0.036 | [6] 0.041 | [7] 0.043 | [8] 0.025 | IRAK-1-4 Inhibitor I -0.008 | ibrutinib -0.04 | [9] 0.012 | ralimetinib 0.02 | [10] 0.016 | [11] -0.022 | [12] -0.049 | [13] -0.008 | [14] 0.001 | [15] -0.007 | [16] -0.011

VRK1 (UniProt Q99986)
inactive: erlotinib 0.009 | [1] -0.05 | [2] 0.002 | [3] 0.049 | [4] 0.015 | [5] 0.024 | [6] -0.02 | [7] 0 | [8] 0.02 | IRAK-1-4 Inhibitor I -0.02 | ibrutinib 0.008 | [9] 0.035 | ralimetinib 0.122 | [10] 0.005 | [11] -0.008 | [12] -0.013 | [13] 0.007 | [14] -0.015 | [15] 0.018 | [16] 0.003

VPS54 (UniProt Q9P1Q0)
inactive: erlotinib -0.018 | [1] -0.061 | [2] 0.059 | [3] -0.117 | [4] 0.213 | [5] -0.044 | [6] -0.114 | [7] -0.019 | [8] -0.079 | IRAK-1-4 Inhibitor I 0.036 | ibrutinib 0.048 | [9] -0.059 | ralimetinib -0.122 | [10] -0.267 | [11] -0.004 | [12] 0.038 | [13] 0.04 | [14] 0.144 | [15] 0.066 | [16] -0.037
